Reference: PubChem BioAssay AID1159580 (chemical genetic matrix, 2015)
Values joined by “and” are separate entries in the source; they are usually repeats but may differ in a detail not shown here. Equal entries are not always repeated. In all, about 5,500 compounds went through this assay and about 2,000 (36%) were called active. Roughly 18% stayed inconclusive and do not appear here. No stated cut-off is given here; in the data, active means normalized growth mostly below about 0.91 (no sharp cut-off); inconclusive means no clear call, values can overlap the other calls; inactive means mostly above about 0.92. Some of the results follow.

Assay: chemical genetic growth profiling, strain panel (AID 1159580);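 further: tested at 20 µM; growth read once vehicle control cultures reached saturation at 30 °C; 1 = growth at the plate median or of vehicle wells; lower values mean less growth of the strain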
Details: growth OD

Measured: normalized growth

COC(=O)C1=CCCN(C)C1
inactive: S. cerevisiae deletion strains, locus YKL068W, hits give low values 0.996 | S. cerevisiae deletion strains, locus YKL085W, strain MDH1 (second series), hits give low values 0.997 | S. cerevisiae deletion strains, locus YKL085W, strain MDH1, hits give low values 0.997 | S. cerevisiae deletion strains, locus YKL160W, strain elf1, hits give low values 1.03 | S. cerevisiae deletion strains, locus YKL190W, strain CNB1, hits give low values 1 | S. cerevisiae deletion strains, locus YKR001C, strain vps1, hits give low values 1.01 | S. cerevisiae deletion strains, locus YKR026C, strain gcn3, hits give low values 1.01 | S. cerevisiae deletion strains, locus YKR091W, strain srl3, hits give low values 1.01 | S. cerevisiae deletion strains, locus YLL001W, strain dnm1, hits give low values 0.989 | S. cerevisiae deletion strains, locus YLL026W, hits give low values 1.02 | S. cerevisiae deletion strains, locus YLL041C, strain sdh2, hits give low values 0.991 | S. cerevisiae deletion strains, locus YLR027C, strain aat2, hits give low values 1 | S. cerevisiae deletion strains, locus YLR039C, strain RIC1, hits give low values 0.983 | S. cerevisiae deletion strains, locus YLR058C, strain SHM2, hits give low values 0.973 | S. cerevisiae deletion strains, locus YLR102C, strain apc9, hits give low values 1 | S. cerevisiae deletion strains, locus YLR113W, strain HOG1, hits give low values 0.994 | S. cerevisiae deletion strains, locus YLR221C, strain rsa3, hits give low values 0.992 | S. cerevisiae deletion strains, locus YLR258W, strain gsy2, hits give low values 1.01 | S. cerevisiae deletion strains, locus YLR262C, strain YPT6 (second series), hits give low values 0.986 | S. cerevisiae deletion strains, locus YLR262C, strain YPT6, hits give low values 0.953 | S. cerevisiae deletion strains, locus YLR268W, strain sec22, hits give low values 1 | S. cerevisiae deletion strains, locus YLR320W, strain mms22, hits give low values 0.961 | S. cerevisiae deletion strains, locus YLR330W, strain CHS5, hits give low values 0.991 | S. cerevisiae deletion strains, locus YLR342W, strain FKS1 (second series), hits give low values 1.01 | S. cerevisiae deletion strains, locus YLR342W, strain FKS1, hits give low values 0.995 | S. cerevisiae deletion strains, locus YLR357W, strain rsc2, hits give low values 1.01 | S. cerevisiae deletion strains, locus YLR370C, strain arc18, hits give low values 1 | S. cerevisiae deletion strains, locus YLR371W, strain rom2, hits give low values 0.999 | S. cerevisiae deletion strains, locus YLR384C, strain iki3, hits give low values 1.02 | S. cerevisiae deletion strains, locus YLR418C, strain cdc73, hits give low values 1.02 | S. cerevisiae deletion strains, locus YML016C, strain PPZ1, hits give low values 0.987 | S. cerevisiae deletion strains, locus YML032C, strain rad52, hits give low values 0.983 | S. cerevisiae deletion strains, locus YML120C, strain ndi1, hits give low values 1 | S. cerevisiae deletion strains, locus YML124C, strain tub3, hits give low values 0.994 | S. cerevisiae deletion strains, locus YMR058W, strain fet3, hits give low values 1.03 | S. cerevisiae deletion strains, locus YMR078C, strain ctf18, hits give low values 0.996 | S. cerevisiae deletion strains, locus YMR125W, strain sto1, hits give low values 1.02 | S. cerevisiae deletion strains, locus YMR129W, hits give low values 1 | S. cerevisiae deletion strains, locus YMR205C, strain PFK2, hits give low values 0.955 | S. cerevisiae deletion strains, locus YMR223W, strain ubp8, hits give low values 0.981 | S. cerevisiae deletion strains, locus YMR231W, strain pep5, hits give low values 1.01 | S. cerevisiae deletion strains, locus YMR263W, strain SAP30, hits give low values 0.984 | S. cerevisiae deletion strains, locus YMR307W, strain GAS1, hits give low values 1.01 and 0.99 | S. cerevisiae deletion strains, locus YNL067W, strain RPL9B, hits give low values 0.979 | S. cerevisiae deletion strains, locus YNL071W, strain lat1, hits give low values 1.01 | S. cerevisiae deletion strains, locus YNL128W, strain TEP1, hits give low values 0.986 | S. cerevisiae deletion strains, locus YNL153C, strain GIM3, hits give low values 0.983 | S. cerevisiae deletion strains, locus YNL175C, strain NOP13, hits give low values 1.04 | S. cerevisiae deletion strains, locus YNL183C, strain NPR1, hits give low values 0.953 | S. cerevisiae deletion strains, locus YNL197C, strain WHI3, hits give low values 1 | S. cerevisiae deletion strains, locus YNL209W, strain ssb2, hits give low values 1 | S. cerevisiae deletion strains, locus YNL224C, strain SQS1, hits give low values 1 | S. cerevisiae deletion strains, locus YNL233W, strain BNI4, hits give low values 0.99 | S. cerevisiae deletion strains, locus YNL248C, strain rpa49, hits give low values 1.02 | S. cerevisiae deletion strains, locus YNL250W, strain rad50, hits give low values 0.993 | S. cerevisiae deletion strains, locus YNL271C, strain bni1, hits give low values 0.995 | S. cerevisiae deletion strains, locus YNL298W, strain CLA4, hits give low values 1 | S. cerevisiae deletion strains, locus YNL307C, strain MCK1, hits give low values 0.996 | S. cerevisiae deletion strains, locus YNL322C, strain KRE1 (second series), hits give low values 1.03 | S. cerevisiae deletion strains, locus YNL322C, strain KRE1, hits give low values 0.985 | S. cerevisiae deletion strains, locus YNR049C, strain mso1, hits give low values 0.995 | S. cerevisiae deletion strains, locus YNR052C, strain pop2, hits give low values 0.995 | S. cerevisiae deletion strains, locus YOL006C, strain TOP1, hits give low values 0.981 | S. cerevisiae deletion strains, locus YOL012C, strain htz1 0.9 | S. cerevisiae deletion strains, locus YOL147C, strain pex11, hits give low values 0.992 | S. cerevisiae deletion strains, locus YOR001W, strain rrp6, hits give low values 0.971 | S. cerevisiae deletion strains, locus YOR061W, strain CKA2, hits give low values 0.968 | S. cerevisiae deletion strains, locus YOR069W, strain VPS5, hits give low values 0.997 | S. cerevisiae deletion strains, locus YOR070C, strain gyp1, hits give low values 1.01 | S. cerevisiae deletion strains, locus YOR080W, strain dia2, hits give low values 1 | S. cerevisiae deletion strains, locus YOR083W, strain WHI5 (second series), hits give low values 1.02 | S. cerevisiae deletion strains, locus YOR083W, strain WHI5, hits give low values 1.01 | S. cerevisiae deletion strains, locus YOR106W, strain vam3, hits give low values 1.04 | S. cerevisiae deletion strains, locus YOR136W, strain idh2, hits give low values 1 | S. cerevisiae deletion strains, locus YOR144C, strain elg1, hits give low values 0.997 | S. cerevisiae deletion strains, locus YOR184W, strain ser1, hits give low values 0.989 | S. cerevisiae deletion strains, locus YOR231W, strain MKK1, hits give low values 0.994 | S. cerevisiae deletion strains, locus YOR265W, strain rbl2, hits give low values 1 | S. cerevisiae deletion strains, locus YOR270C, strain vph1, hits give low values 1.01 | S. cerevisiae deletion strains, locus YOR290C, strain snf2, hits give low values 1.02 | S. cerevisiae deletion strains, locus YOR316C, strain cot1, hits give low values 0.993 | S. cerevisiae deletion strains, locus YPL051W, strain arl3, hits give low values 1.03 | S. cerevisiae deletion strains, locus YPL055C, strain LGE1, hits give low values 0.977 and 1.03 | S. cerevisiae deletion strains, locus YPL078C, strain atp4, hits give low values 1.03 | S. cerevisiae deletion strains, locus YPL106C, strain sse1, hits give low values 1.04 | S. cerevisiae deletion strains, locus YPL240C, strain hsp82, hits give low values 1 | S. cerevisiae deletion strains, locus YPL241C, strain CIN2, hits give low values 0.994 | S. cerevisiae deletion strains, locus YPL256C, strain CLN2, hits give low values 1 | S. cerevisiae deletion strains, locus YPR119W, strain clb2, hits give low values 0.991 | S. cerevisiae deletion strains, locus YPR141C, strain kar3, hits give low values 0.99 | S. cerevisiae deletion strains, locus YPR163C, strain tif3, hits give low values 0.999 | S. cerevisiae deletion strains, locus YPR167C, strain met16, hits give low values 1 | S. cerevisiae deletion strains, strain wtn01, hits give low values 0.994 | S. cerevisiae strains, strain wild type, hits give low values 0.993
